According to PubChem BioAssay (NCI):
Compounds without any hit were thinned out: in the full panel of roughly 83,000, 20% have a hit.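 A percent growth of 40 corresponds to 60% growth inhibition; 0 means no net growth; -100 means all cells died. Active threshold: below 10.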 A number with no mark means an inactive call. Active and inactive are the calls of the source.

Legend:
Experiment in all cases: NCI-60 one-dose screen, 48 h (100 = growth as untreated, 0 = no growth, -100 = all killed)
Settings in all cases: 10 µM unless noted
NCI-H23 lung = system: NCI-H23 lung
NCI-H226 lung = system: NCI-H226 lung
NCI-H322M lung = system: NCI-H322M lung
HOP-62 NSCLC = system: HOP-62 NSCLC
NCI-H460 lung = system: NCI-H460 lung
HOP-92 NSCLC = system: HOP-92 NSCLC
NCI-H522 lung = system: NCI-H522 lung
A549/ATCC NSCLC = system: A549/ATCC NSCLC
786-0 renal = system: 786-0 renal
COLO 205 colon = system: COLO 205 colon

SMILES | growth (NCI-H23 lung) | growth (NCI-H226 lung) | growth (NCI-H322M lung) | growth (HOP-62 NSCLC) | growth (NCI-H460 lung) | growth (HOP-92 NSCLC) | growth (NCI-H522 lung) | growth (A549/ATCC NSCLC) | growth (786-0 renal) | growth (COLO 205 colon)
COc1ccc(-n2cc(-c3cc(OC)c(OC)c(OC)c3)n(C(C)=O)c2=O)cc1 | 95% | 94.6% | 78.8% | 126% | 109% | 85.7% | 77.4% | 99.8% | 64.5% | 91.5%
CCCN=C(N)c1ccc(NC(=O)c2ccc(C(=O)Nc3ccc(C(N)=NCCC)cc3)cc2)cc1 | 93.1% | 73.4% | 96.2% | 86.2% | 99.1% | 88.6% | 95% | 97.4% | 98.7% | 70.5%
O=C1c2ccccc2C(=O)c2c(NCCN=Cc3ccccc3O)cccc21 | 66.6% | 56.3% | 68.3% | 21.7% | 20.9% | 32% | 58.2% | 49% | -48.4% (active) | 42.2%
COC(=O)C1=C(C(=O)ONCCN(C)C)C2C=CC1(C(Cc1ccccc1)Nc1ccc(F)cc1)O2 (stereo not drawn) | 91.6% | 108% | 92.8% | 101% | 113% | 89.7% | 19.2% | 98.1% | 106% | -14.7% (active)
O=S(=O)(O)c1cc(O)c2c(N=Nc3ccc(Nc4ccccc4)c4c(S(=O)(=O)O)cccc34)cc(S(=O)(=O)O)cc2c1 | 100% | 101% | 120% | 100% | 105% | 101% | 93.5% | 101% | 102% | 97.9%
Cc1ccc(C2CC(c3cccc(Nc4ccncc4)c3)=NN2c2cc(Cl)cc(Cl)c2)cc1 (stereo not drawn) | 61.1% | 86.3% | 73.7% | 40.5% | -73.4% (active) | 57.7% | 21% | 4.87% (active) | 51% | -43.1% (active)
COc1cnccc1-c1nc2ccc3[nH]ncc3c2c2c1CCCC2 | 67.1% | 67% | 67.1% | 61% | 44.7% | 69.2% | 30.6% | 47.6% | 49% | 55.3%
C=C1C(=O)O[C@H]2[C@H]1CC/C(CNC(=O)/C=C/c1ccccc1F)=C\CC[C@@]1(C)O[C@@H]21 | 64.8% | 71.9% | 73.9% | 74.5% | 56.2% | -28.2% (active) | -73.5% (active) | 52.9% | -58.4% (active) | -45% (active)
CCOC(=O)C1=C(C)NC(C)=C(C(=O)OCC)C1c1cc(Br)c(O)c(OC)c1 | 34.3% | 32.7% | 55.3% | 31.8% | 18.7% | 16.3% | -37.5% (active) | 33.2% | 29.1% | 104%
COc1ccc(-c2cnc(N)nc2-c2ccc(OC)cc2O)cc1 | 92.5% | 99.8% | 90.4% | 110% | 89.8% | 57.8% | 79.6% | 93.1% | 90% | 113%
CC[C@@]12C=CCN3CC[C@]4(c5cc(NC(=O)COc6cc(OCC(=O)Nc7cc8c(cc7OC)N(C)[C@H]7[C@@](O)(C(=O)OC)[C@H](OC(C)=O)[C@]9(CC)C=CCN%10CC[C@]87[C@@H]%109)cc7oc(-c8ccccc8)cc(=O)c67)c(OC)cc5N(C)[C@@H]4[C@](O)(C(=O)OC)[C@H]1OC(C)=O)[C@H]32 | 0.327% (active) | 23.7% | 45.9% | 17.3% | 0.985% (active) | 33.9% | -27.7% (active) | 51.7% | 41.4% | 40.2%
COc1ccc(-c2nc(N/N=C/c3c[nH]c4ccccc34)nc(N3CCOCC3)c2C#N)cc1 | 111% | 105% | 94.1% | 105% | 82.8% | 69.1% | 99.7% | 92.4% | 45.9% | 78.5%
O=C(CCN1CCCC1)Nc1ccc2c(NCc3ccc(F)cc3)c3ccccc3nc2c1 | -39.8% (active) | 4% (active) | -4.47% (active) | -1.6% (active) | -63.4% (active) | -8.01% (active) | -50.1% (active) | -37.6% (active) | 6.33% (active) | -62.5% (active)
COc1cc(C2NC(c3cc(OC)c(OC)c(OC)c3)C(C#N)(C#N)C2(C#N)C#N)cc(OC)c1OC (stereo not drawn) | 101% | 91.5% | 100% | 94.8% | 104% | 96.5% | 95.6% | 103% | 97% | 101%
CC(O)(CO)c1ccccc1 (stereo not drawn) | 96% | 99.6% | 102% | 96.9% | 105% | 94.2% | 105% | 99.2% | 99% | 103%
COc1ccc(C(=O)c2cc3c(N)c(C(=O)Nc4ccc(Cl)cc4)sc3nc2C)cc1 | 89.7% | 57.1% | 87.1% | 37.5% | 68.4% | 78.2% | 43.8% | 77.1% | 81.6% | 85.8%
CCN(CC)CCCC(C)Nc1cc(-c2cccc(OC(F)(F)F)c2)nc2ccc(N3CCCC3)cc12 (stereo not drawn) | 57.9% | 46.7% | 17.7% | 23.3% | -4.02% (active) | -5.67% (active) | 2.05% (active) | 10.7% | -19.7% (active) | -79% (active)
COc1ccc(NC(=O)c2sc3nc(C)c(C(O)c4ccc(OC)cc4)cc3c2N)cc1 (stereo not drawn) | 36.2% | 63.5% | 51.3% | 31.8% | 9.03% (active) | 57.6% | 5.14% (active) | 23% | 53.3% | -6.28% (active)
O=CNc1cc(Cl)cc(Cl)c1 | 102% | 102% | 104% | 102% | 104% | 106% | 95.4% | 102% | 104% | 107%
CNC(=O)c1c(NC(=O)c2ccc(C(C)C)cc2)sc2c(CN(C)C)c(O)ccc12 | 101% | 95.2% | 94.2% | 98.9% | 38.7% | 64.7% | 77.8% | 115% | 83.9% | 97.6%
CS(=O)(=O)c1ccc(-c2cc(-c3nnc(SCC(=O)Nc4ccc(C(=O)/C=C/c5ccc(Cl)cc5)cc4)n3-c3ccccc3)c3ccccc3n2)cc1 | 97.8% | 94.6% | 89.8% | 95.1% | 99.1% |  | 90% | 91.5% | 93% | 106%
COc1cc(C(=O)c2cnc(-c3ccc4cc[nH]c4c3)[nH]2)cc(OC)c1OC | 22.9% | 26.2% | 36.3% | 12.7% | -9.07% (active) |  | -17.4% (active) | 8.91% (active) | -8.83% (active) | -55.3% (active)
c1ccc(CCSc2ncnc3nc[nH]c23)cc1 | 96.8% | 86.6% | 113% | 103% | 82% |  | 0.492% (active) | 77.3% | 102% | 90.1%
COc1cc(NCCCN(CC(C)C)CC(C)C)c2ncccc2c1 | 72.9% | 97.8% | 108% | 87.6% | 95.2% |  | 73.2% | 80.7% | 90.7% | 90.2%
Nc1nc(SN=Nc2ccc(S(N)(=O)=O)cc2)c2[nH]cnc2n1 | 8.88% (active) | 37.3% | 56.4% | 19.8% | 4.68% (active) |  | -9.91% (active) | 24.1% | 15.7% | -30.6% (active)
O=C1c2ccccc2-c2c1c1c(NCCCO)nc3ccccc3c1n2Cc1ccccc1 | 35.1% | 21.5% | 29.6% | -35.5% (active) | -29% (active) |  | 23.3% | 16% | -74.3% (active) | 62%
c1ccc(-c2nnc(Nc3ccc4c(c3)OCCO4)o2)c(NCc2ccncc2)c1 | 2.75% (active) | -9.34% (active) | 40.4% | 25.3% | 4.52% (active) |  | -34.5% (active) | 22.6% | 17.1% | -68.8% (active)
